# Measurements: PubChem BioAssay AID1053197 (The Scripps Research Institute Molecular Screening Center, 2014)
# Where “and” joins values, the source holds several entries; their conditions need not be identical. Identical values can stand only once. Among all 370,000 compounds or so, about 2,600 (0.7%) were called active. The full list was thinned out, with actives kept by preference. Values without a mark were called inactive.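 Rule for the calls: active = inhibition above a cutoff: mean of compounds within the control limits plus 3 SD of those (cut at about 17% in these data); inactive = the rest.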
# Target: Sialate O-acetylesterase (Homo sapiens) (UniProt Q9HAT2)
# Sequence (Q9HAT2 whole entry, looked up): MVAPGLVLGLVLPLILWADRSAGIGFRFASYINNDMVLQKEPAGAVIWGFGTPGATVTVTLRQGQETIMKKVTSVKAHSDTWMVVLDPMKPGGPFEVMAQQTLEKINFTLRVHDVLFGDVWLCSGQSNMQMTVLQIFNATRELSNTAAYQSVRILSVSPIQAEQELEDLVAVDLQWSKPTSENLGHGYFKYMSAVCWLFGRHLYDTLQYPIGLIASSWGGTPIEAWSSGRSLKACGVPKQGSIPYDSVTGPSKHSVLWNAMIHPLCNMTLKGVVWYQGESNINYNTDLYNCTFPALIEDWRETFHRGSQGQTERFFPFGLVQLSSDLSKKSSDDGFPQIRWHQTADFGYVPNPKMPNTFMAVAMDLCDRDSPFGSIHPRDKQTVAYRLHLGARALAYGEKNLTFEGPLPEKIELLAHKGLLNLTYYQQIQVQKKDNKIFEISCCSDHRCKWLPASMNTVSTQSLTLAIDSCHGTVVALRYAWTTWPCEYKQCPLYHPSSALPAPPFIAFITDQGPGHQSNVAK
# Experiment: human SIAE inhibitors, primary screen, biochemical, fluorescence polarization, FP-Rh probe, 1536-well HTS (AID 1053197);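 note: 0% = plate median of compound wells and 100% = probe without SIAE protein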
# Details: SIAE FP-Rh probe binding, at 9.66 µM, hits give high values
row,Compound,inhibition
1,CO[C@H]([C@H](C)/C=C/N(C)C=O)[C@@H](C)C(=O)CC[C@H](C)[C@H](O)[C@H](C)[C@H]1OC(=O)/C=C/C(C)=C/[C@H](O)[C@H](OC)C[C@@H]2C=CC[C@@H](C[C@H](OC)[C@@]3(CO3)[C@@H](OC)C[C@@H](OC)[C@@H]1C)O2,9.94%
2,O=c1[nH]c(=S)n(C2CC2)c(O)c1/C=N/N1CCOCC1,-9.2%
3,O=S(=O)(c1ccccc1)N1CCC2CCNC2C1 (stereo not given),-2.28%
4,CCN(CC)C(=O)c1ccc(NC(=O)c2sccc2-c2ccccc2)cc1,-4.91%
5,COC(=O)C1=C(c2ccc(F)cc2OCc2ccccc2)C[C@@H]2CC[C@H]1N2C(=O)NCc1ccc2[nH]ccc2c1,-4.35%
6,Cc1cc(C(=O)OCC(=O)Nc2c(F)cccc2F)c(C)n1C1CC1,-0.24%
7,CN(C)C(=O)Oc1cc(OC(=O)N(C)C)cc(C(O)CNC(C)(C)C)c1 (stereo not given),-1.59% and 2.18%
8,CCOC(=O)C1(CCc2ccccc2)CCN(Cc2ccco2)CC1,2.93%
9,c1cc2c(c(NC3=NCCCS3)c1)CCCC2,2.24%
10,Cc1ccnc(-n2c(C)cc(/C=C3\C(=O)NC(=S)N(C)C3=O)c2C)c1,0.93%
11,Cc1cccc(-n2c(O)c(/C=N/N3CCOCC3)c(=O)[nH]c2=S)c1,1.16%
12,Cc1cc(C=C2C(=O)NC(=O)NC2=O)c(C)n1-c1ccncc1,17.8% (active)
13,COC(=O)COc1cc(C)cc2oc(=O)c3c(c12)CCCC3,-2.75%
14,Nc1ccc(C(=O)N/N=C2/CN3CCC2CC3)cc1,21.4% (active)
15,CC(C)c1ccc(-n2c(O)c(/C=N/N3CCOCC3)c(=O)[nH]c2=S)cc1,24.9% (active)
